Screening data from PubChem.
KB-3-1 tox: kills parental KB-3-1 adenocarcinoma cells | KB-3-1 viability, CellTiter-Glo ATP luminescence, 72 h | Potency, µM (highest dose often 46.1 µM), actives largely listed as cytotoxic | hit rate 1.4% among 400,000 | AID 1347075; also: nearly all actives have a fitted effect of over 60% in size
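Luminescent ATP read-out (CellTiter-Glo) measures survival of drug-naive KB-3-1 cells after 72 h compound exposure at 37 °C. Titration series was screened from lowest to highest concentration, with DMSO vehicle plates as background controls.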
HT1080NT lethal: kills 2HG-producing HT-1080-NT fibrosarcoma cells | hit rate 1.6% among 360,000 | HT-1080-NT fibrosarcoma viability, CellTiter-Glo ATP luminescence, 48 h | Potency, µM (titrated, usually from 46.1 µM), without a hit: top-dose activity, negative = less viability, actives largely listed as cytotoxic;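 also: NT is the 2HG producing partner of a matched IDH1 knockdown line; 0% = DMSO-treated cells and -100% = media-only wells without cells; nearly all actives have a fitted effect of over 55% in size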
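Luminescent CellTiter-Glo readout after 48 hours of compound exposure at 37 degrees C defined viability of HT-1080-NT cells. Activity was normalized to DMSO wells and cell-free media wells; concentration-response curves were fitted and assigned curve classes.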
KB-V1 cytotox: kills drug-selected multidrug resistant KB-V1 cells | Potency, µM (titrated, usually from 46.1 µM), actives largely listed as cytotoxic | KB-V1 MDR cells viability, CellTiter-Glo, 72 h | hit rate 3.4% among 400,000; also: nearly all actives have a fitted effect of over 60% in size
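In this primary screen, KB-V1 cells overexpressing P-gp are incubated with library compounds (lowest to highest concentration) for 72 h at 37 degrees C before a luminescent ATP viability read.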
HT1080 IDH1KD tx: toxicity to HT-1080 IDH1 knockdown cells (counter line). HT-1080 IDH1 knockdown viability, ATP luminescence, 48 h. Potency, µM (titrated, usually from 46.1 µM), for inactives: top-dose activity, negative = toxicity, actives largely listed as cytotoxic. hit rate 2% among 360,000. AID 686971;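 also: 0% = DMSO wells and -100% = cell-free medium wells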
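In this qHTS, HT-1080 cells depleted of IDH1 are exposed for 48 h at 37 °C to compound titrations. Toxicity is scored from CellTiter-Glo luminescence, with DMSO as full viability and medium alone as none.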
* hit, by the source's call; [ ] = remark or other dose. An excerpt weighted towards active compounds, which were near 5.7% of everything screened. Calls follow the shape of the dose curve; as a rule, active = well fitted curve in the direction sought with a large enough effect; inconclusive = small, poorly fitted or top-dose-only effect, or another doubt; inactive = no such curve, though single readings can be large; an effect the other way counts as inactive or inconclusive. Unless noted, % is scaled to controls: 0 for no effect and ±100 for the full control effect; potency is read from the fitted curve at half-maximal effect.

`COc1cc(C(=O)Nc2ccccc2OCc2cc(=O)n3cc(C)sc3n2)cc(OC)c1OC` gave KB-3-1 tox inactive and KB-V1 cytotox inconclusive.
Cc1c(C=O)ccc(N(C)C)c1C was read as KB-3-1 tox inconclusive and KB-V1 cytotox inactive.
COC(=O)C1=C(COc2ccc(C=O)cc2OC)NC(=O)NC1c1cc(C)ccc1C (configuration not stated) was read as KB-3-1 tox inconclusive, HT1080NT lethal 5.0%, KB-V1 cytotox 20.6µM* and HT1080 IDH1KD tx 11.2%.
`O=C1C(Cl)=C(NCCN2CCOCC2)C(=O)c2ccccc21` gave KB-3-1 tox inconclusive, HT1080NT lethal inconclusive, KB-V1 cytotox inconclusive and HT1080 IDH1KD tx 18.4µM*.
Screening CCN(CC)c1nc(Nc2ccccc2)nc(Oc2ccc(C(=O)OC)cc2)n1 returned KB-3-1 tox inconclusive, HT1080NT lethal 7.5%, KB-V1 cytotox inconclusive and HT1080 IDH1KD tx 5.5%.
`Cc1ccc(C(=O)c2ccccc2C(=O)OCC(=O)Nc2ccc(SC(F)F)cc2)cc1` gave KB-3-1 tox inactive, HT1080NT lethal -15.7%, KB-V1 cytotox 11.6µM* and HT1080 IDH1KD tx inconclusive.
`Cn1c(SCC(=O)NCc2ccco2)nnc1-c1ccc(NC(=O)c2ccccc2)cc1` gave KB-3-1 tox inactive and KB-V1 cytotox inactive.
`COc1ccc(OC)c(S(=O)(=O)Nc2ccc(Oc3ccccc3)cc2)c1` gave KB-3-1 tox inactive, HT1080NT lethal -14.7%, KB-V1 cytotox 20.6µM* and HT1080 IDH1KD tx inconclusive.
`COc1ccc(-c2nnc(SCC(=O)N(Cc3ccccc3)C(C)(C)C)o2)cc1OC` gave KB-3-1 tox inconclusive, HT1080NT lethal -18.7%, KB-V1 cytotox 9.2µM* and HT1080 IDH1KD tx -20.6%.
For CC1CC(=O)N(CC(=O)Nc2ccc3c(c2)OCO3)c2ccccc2S1 (configuration not stated) the results were KB-3-1 tox inconclusive, HT1080NT lethal -1.7%, KB-V1 cytotox 16.4µM* and HT1080 IDH1KD tx -22.4%.
CCCN(CCC)C(=O)Cn1c(=O)n(-c2cccc(C(F)(F)F)c2)c(=O)c2c(C)c(C)sc21 was read as KB-3-1 tox inactive and KB-V1 cytotox inactive.
`Cc1ccc(S(=O)(=O)NCCSc2nnnn2-c2ccc(C(N)=O)cc2)cc1` gave KB-3-1 tox inactive, HT1080NT lethal 6.3%, KB-V1 cytotox inconclusive and HT1080 IDH1KD tx 9.6%.
For O=C(Cn1c(=O)nc(-c2ccccc2F)c2cc(Cl)ccc21)NCCCc1ccccc1 the results were KB-3-1 tox inactive and KB-V1 cytotox inactive.
Screening c1ccc(Cn2nnnc2C(c2ccccc2)N2CCN(Cc3ccncc3)CC2)cc1 (configuration not stated) returned KB-3-1 tox inactive and KB-V1 cytotox inactive.
`Cc1ccc2c(n1)sc1c(=O)n(-c3cccc(C(F)(F)F)c3)nnc12` gave KB-3-1 tox inactive and KB-V1 cytotox inactive.
For Cc1ccc(S(=O)(=O)N(CC2CO2)c2cc(Cl)ccc2Cl)cc1 (configuration not stated) the results were KB-3-1 tox inconclusive, HT1080NT lethal inconclusive, KB-V1 cytotox inconclusive and HT1080 IDH1KD tx 23.1µM*.
For c1ccc(CCc2nc3ccccc3[nH]2)cc1 the results were KB-3-1 tox inactive, HT1080NT lethal 12.6%, KB-V1 cytotox inactive and HT1080 IDH1KD tx -1.1%.
`CCCCCc1c(-c2ccccc2OC)ncn1CCc1ccccc1OC` gave KB-3-1 tox 23.1µM*, HT1080NT lethal 16.4µM*, KB-V1 cytotox 11.6µM* and HT1080 IDH1KD tx 16.4µM*.
For CCc1ccc(C(=O)COC(=O)c2cc([N+](=O)[O-])ccc2N2CCOCC2)cc1 the results were KB-3-1 tox inconclusive, HT1080NT lethal 9.2µM*, KB-V1 cytotox 6.51µM* and HT1080 IDH1KD tx 8.2µM*.
Screening CC(C)(C)c1ccc(OCCSc2nc(-c3cccs3)nc3cc(=O)[nH]n23)cc1 returned KB-3-1 tox inactive and KB-V1 cytotox inactive.
Screening CCc1ccc(NC(=O)CSc2c(C)cnc3c2c(=O)n(C)c(=O)n3C)cc1 returned KB-3-1 tox inactive and KB-V1 cytotox inactive.
COc1ccc(OC)c(C2=Nn3c(nnc3-c3cc(OC)c(OC)c(OC)c3)SC2)c1 was read as KB-3-1 tox inactive, HT1080NT lethal inconclusive, KB-V1 cytotox 1.3µM* and HT1080 IDH1KD tx inconclusive.
Screening COc1ccc(S(=O)(=O)N2CCN(CC(=O)Nc3ccc(C)c(F)c3)CC2)cc1 returned KB-3-1 tox inactive, HT1080NT lethal -0.6%, KB-V1 cytotox 6.51µM* and HT1080 IDH1KD tx -13.5%.
`Cc1c(Br)c(C(F)(F)F)nn1CC(=O)NCc1ccccc1` gave KB-3-1 tox inactive, HT1080NT lethal -13.8%, KB-V1 cytotox inactive and HT1080 IDH1KD tx -2.1%.
COc1ccc(/C=N/Nc2nc(-c3cccnc3)nc3ccccc23)cc1OC was read as KB-3-1 tox inactive, HT1080NT lethal -13.7%, KB-V1 cytotox inactive and HT1080 IDH1KD tx -25.4%.
Screening Cc1cc(C)cc(NC(=O)C(=O)NCC(c2cccnc2)N2CCc3ccccc32)c1 (configuration not stated) returned KB-3-1 tox inactive and KB-V1 cytotox inactive.
`C[n+]1ccccc1/C=C1\Sc2ccccc2N1CCO` gave KB-3-1 tox 20.6µM*, HT1080NT lethal -25.9%, KB-V1 cytotox inactive and HT1080 IDH1KD tx inconclusive.
Screening O=C(CN1C(=O)CCSc2ccccc21)Nc1ccccc1 returned KB-3-1 tox inactive, HT1080NT lethal 8.7%, KB-V1 cytotox inactive and HT1080 IDH1KD tx 1.3%.
CCn1cc(C2=NC(c3ccccc3)CO2)c2ccccc21 (configuration not stated) was read as KB-3-1 tox 8.2µM*, HT1080NT lethal -2.8%, KB-V1 cytotox inconclusive and HT1080 IDH1KD tx -3.8%.
`COc1ccc(NC(=O)c2sc3nc(C)c(C(=O)Nc4ccc(C)cc4C)c(-c4cccs4)c3c2N)cc1` gave KB-3-1 tox inactive and KB-V1 cytotox inactive.
For O=C(Nc1ccc(Cl)cc1C(=O)NCCN1CCOCC1)c1ccc(Cl)cc1Cl the results were KB-3-1 tox inactive, HT1080NT lethal -10.3%, KB-V1 cytotox 4.61µM* and HT1080 IDH1KD tx -5.8%.
Screening CCc1ccc(NC(=O)COC(=O)c2ccccc2OCC(=O)N(C)C)cc1 returned KB-3-1 tox inactive and KB-V1 cytotox inactive.
For CCOC(=O)c1ccc(NC(=O)C(CC)Sc2nc3ccncc3[nH]2)cc1 (configuration not stated) the results were KB-3-1 tox inactive and KB-V1 cytotox inactive.
Screening CCOc1ccc(N2C(N)=NC(N)=NC2(C)C)cc1 returned KB-3-1 tox inconclusive, HT1080NT lethal inconclusive, KB-V1 cytotox inactive and HT1080 IDH1KD tx 10.3µM*.
Screening CCOCCn1c(COc2ccc(C)cc2)nc2ccccc21 returned KB-3-1 tox inconclusive, HT1080NT lethal 6.7%, KB-V1 cytotox 16.4µM* and HT1080 IDH1KD tx 0.8%.
